Data as given in the supplement of paper PMC6555819.

What was measured:
Test in all cases: PBM binding z-score (relative to random genomic background probes); higher = stronger binding; sequences stand for … in GC…GCGATTGACAGCGTAGAATGAAGG
[1] = system: FXR:RXRa (NR concentration 270 nM, RXRa partner concentration 90 nM)
Method in brief: (§1)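 Regression normalization was applied to scanned fluorescence from custom Agilent 4×180K protein-binding microarrays. Before scanning, arrays were incubated 1 h with ligand-free nuclear receptor dimers, and binding was detected with antibodies against each partner (one per run). Binding z-scores use the random background probes as reference.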

[2] = system: LXRa:RXRa (NR concentration 270 nM, RXRa partner concentration 90 nM)
Method in brief: as §1

[3] = system: LXRa homodimer (NR concentration 270 nM)
Method in brief: as §1

[4] = system: LXRb:RXRa (NR concentration 270 nM, RXRa partner concentration 90 nM)
Method in brief: as §1

[5] = system: LXRb homodimer (NR concentration 270 nM)
Method in brief: as §1

[6] = system: PPARa:RXRa (NR concentration 270 nM, RXRa partner concentration 90 nM)
Method in brief: as §1

[7] = system: PPARg:RXRa (NR concentration 180 nM, RXRa partner concentration 90 nM)
Method in brief: as §1

[8] = system: PPARg:RXRa 270nM:90nM, anti-RXR (NR concentration 270 nM, RXRa partner concentration 90 nM)
Method in brief: as §1

[9] = system: PPARg:RXRa 30nM:10nM, anti-RXR (NR concentration 30 nM, RXRa partner concentration 10 nM)
Method in brief: as §1

[10] = system: PPARg:RXRa 90nM:30nM, anti-RXR (NR concentration 90 nM, RXRa partner concentration 30 nM)
Method in brief: as §1

[11] = system: PPARg:RXRa DBDmut IVT, anti-RXR (DBD mutation: RXRa K156A/R161A, NR concentration 270 nM, RXRa partner concentration 90 nM)
Method in brief: as §1

[12] = system: PPARg:RXRa IVT, anti-PPARg (NR concentration 270 nM, RXRa partner concentration 90 nM)
Method in brief: as §1

[13] = system: PPARg DBDmut:RXRa IVT, anti-PPARg (DBD mutation: PPARg1 K132A/R137A, NR concentration 270 nM, RXRa partner concentration 90 nM)
Method in brief: as §1

[14] = system: PPARg DBDmut IVT, anti-PPARg (DBD mutation: PPARg1 K132A/R137A, NR concentration 270 nM)
Method in brief: as §1

[15] = system: PPARg homodimer (NR concentration 180 nM)
Method in brief: as §1

[16] = system: PXR:RXRa (NR concentration 270 nM, RXRa partner concentration 90 nM)
Method in brief: as §1

[17] = system: PXR homodimer (NR concentration 270 nM)
Method in brief: as §1

[18] = system: RARa:RXR (NR concentration 270 nM, RXRa partner concentration 90 nM)
Method in brief: as §1

[19] = system: RARa homodimer (NR concentration 270 nM)
Method in brief: as §1

[20] = system: RARb:RXRa (NR concentration 270 nM, RXRa partner concentration 90 nM)
Method in brief: as §1

Sequence	PBM binding z-score [1]	PBM binding z-score [2]	PBM binding z-score [3]	PBM binding z-score [4]	PBM binding z-score [5]	PBM binding z-score [6]	PBM binding z-score [7]	PBM binding z-score [8]	PBM binding z-score [9]	PBM binding z-score [10]	PBM binding z-score [11]	PBM binding z-score [12]	PBM binding z-score [13]	PBM binding z-score [14]	PBM binding z-score [15]	PBM binding z-score [16]	PBM binding z-score [17]	PBM binding z-score [18]	PBM binding z-score [19]	PBM binding z-score [20]
CCTACTGGGCCGAAAAGGTCATTGATGCCGATAA	3.42	4.38	2.91	3.93	0.134	4.47	1.7	3.34	0.611	2.39	0.922	2.21	-1.07	-1.05	1.68	4.56	1.74	4.84	0.458	3.77
TCTGCTAGGTCGGTTGGTCAGCTAACGAGCTGCC	-1.29	-0.709	-0.834	-0.284	0.368	0.029	-1.04	0.448	0.962	0.78	0.68	0.822	-0.109	-0.00426	-1.51	-0.617	-0.886	-0.528	-1.53	0.845
CCTCGGAGGACAGAAGGTCAGAACTGTCCGCTTT	0.99	1.35	0.337	1.03	-0.707	1.54	-0.0634	0.635	-0.743	0.0441	0.127	-0.242	-0.806	-1.38	0.826	1.1	0.0205	1.7	0.442	2.85
ATCTCTAGGTAAAAATAGTTCAGTGAATGCAAAT	0.334	4.28	0.864	0.965	0.656	0.534	0.601	0.436	0.563	0.283	1.13	1.46	0.671	1.22	0.455	0.922	1.12	0.59	1.51	0.993
GCATATAGGTAATACAAGGGGAAAGTCCGATTGT	0.256	0.159	0.0811	-0.078	-0.118	0.754	0.908	0.64	0.337	0.269	4.01	2.14	0.831	0.956	0.379	-0.118	0.0351	0.489	0.339	-0.122
CCAGACAGATGAGAAGGTAACTCAGCCTCGATTA	-0.147	-0.0249	0.532	-0.254	-0.206	-0.358	0.455	-0.402	-0.157	-0.366	0.125	-0.374	0.361	-0.388	1.08	-0.297	0.323	-0.00624	1.43	-0.0941
CCTACTGGGCCAAAAAGGTCATTGTTGCCGATAA	3.25	4.03	2.95	4.03	0.141	4.47	2.62	4.03	1.19	2.96	3.95	3.99	-0.0573	-1.07	2.39	4.29	1.92	4.33	0.787	3.56
TCTTGTAGATCAATAGAGGTTGAGAAAGTGCGCT	0.33	0.354	-0.0207	0.212	-0.126	0.471	-0.324	1.44	2.63	1.98	1.55	0.494	0.467	0.307	-0.399	1.01	-0.0662	0.48	-0.121	-0.0211
AGAACGAGGGCAATGAGTAGATAGCACGGGTGGC	0.288	0.27	-0.537	-0.239	-0.59	1.49	1.6	1.05	0.241	0.733	2.9	2.75	0.5	-0.201	0.383	0.323	0.226	0.413	0.137	2
CCTGCTAGGTCAAGGTCAGCTAATCTACAGTATG	4.87	3.95	1.09	3.19	0.294	4.45	3.7	4.63	1.39	3.47	4.9	4.64	0.201	-0.28	2.21	3.45	0.401	3.88	1.15	5.09
TCTGCTAGGTCAACGATGGTAAGCTAATCTGCTA	3.07	2.01	-0.518	1.4	-0.543	2.85	2.51	3.09	1.65	2.31	4.18	4.18	0.49	-0.213	0.663	0.925	-1.17	1.92	-1	4.03
CCTACTTGGTCAGGAGGTCACACACCGGATATGA	3.55	3.69	2.02	3.39	0.285	4.29	3.39	3.9	1.75	3.1	1.61	3.56	0.756	0.0151	3.23	4.26	1.05	4.89	2.31	3.75
ATCTCTAGGTAACCAAGGTCAGTGAATGCCGAAC	1.59	2.3	1.46	1.91	0.895	2.72	1.79	1.92	0.476	1.39	4.04	3.81	1.28	1.3	1.93	2.47	1.21	2.26	2.02	2.7
